# The list is not random: actives were taken first. Their share in the collection is about 13%.
# RAM inhibit: yeast RAM network inhibition | S. cerevisiae dse1pr::URA3 reporter, 5-FOA growth OD615, 2 d; analog-sensitive cbk1-as2 kinase mutant strain | inhibition, % at 50 µM | 190,000 tested, 1.8% active | AID 868;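 active = inhibition above a set limit, 3 SD over mean compound inhibition, cut at about 8.4% in these data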;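 note: 0% = DMSO-only wells with no growth and 100% = 10 µM 1-NA-PP1 full growth; inhibition rescues growth on 5-FOA so higher OD means more RAM inhibition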
# WT yeast gro inh: growth inhibition of WT yeast, mitochondrial fusion screen. AID 1362. inhibition, % at 10 µM. 190,000 tested, 2.1% active. mitochondrial fusion phenotypic screen, WT strain; in the data active = inhibition above about 58%; tested in S. cerevisiae
# CHOP inhibitor: inhibitors of CHOP induction in ER stress response | AID 2732 | inhibition, % at 10 µM | 220,000 tested, 3.8% active | CHO-K1 CHOP-promoter luciferase, tunicamycin-induced, 15-18 h;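 active = compounds that reduced the stress-induced luciferase reporter signal by more than about 70% of percent inhibition, limit read from the data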;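 note: 0% = tunicamycin plus vehicle and 100% = wells without tunicamycin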
# Lmaj promast: Leishmania major promastigote growth inhibition; Leishmania major promastigotes, resazurin fluorescence viability; inhibition, % at 10 µM; 200,000 tested, 9% active; in the data active = inhibition above about 50%;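 note: promastigotes grown with compound for 44 hours at 28 °C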
# Lmaj promast 1uM: blocks Leishmania major promastigote growth at 1 uM, repeat screen; inhibition, % at 1 µM; shares compounds with Lmaj promast; AID 1258; 1,100 tested, 13% active; L. major promastigote growth, resazurin fluorescence, 48 h;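 active = inhibition above about 50% in both repeat tests, limit read from the data; inconclusive = one repeat under the set limit, the other over it; inactive = both repeats under the set limit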
# An asterisk follows results filed as active; ? = inconclusive; . = not tested or not shown.
SMILES,RAM inhibit,WT yeast gro inh,CHOP inhibitor,Lmaj promast,Lmaj promast 1uM
O=c1[nH]c(CN2CCN(S(=O)(=O)c3ccc(Cl)cc3)CC2)nc2cc(Cl)ccc12,2,15,29,7,.
Cc1nn(Cc2ccccc2Cl)c(C)c1NC(=O)c1ccn(C)n1,1,-4,3,-4,.
CC(=O)Nc1ccc(-c2csc(NC(=O)C3CCN(S(=O)(=O)c4cccs4)CC3)n2)cc1,3,17,81*,70*,-1
CCc1ccccc1Nc1nc2ccccc2n1C,1,3,2,57*,7
C=CCSc1nnc2c(n1)[nH]c1c(C)cccc12,3,25,38,61*,11
CC[n+]1c(C)sc2c(C)cc(C)cc21,-1,5,9,69*,-11
CC1/C(=N/O)CC(c2ccccc2)NC1c1ccccc1 (stereo unspecified),0,25,47,1,.
Cc1ccc(-c2cn(-c3ccccc3)c3[n+]2CCCS3)cc1,2,14,36,100*,46
COc1ccc(/C=C(\C#N)C(=O)OCC(=O)NCc2ccccc2Cl)cc1,1,4,10,-7,.
CC(c1ccccc1C(O)(c1ccccc1)c1ccccc1)N(C)C (stereo unspecified),0,15,32,99*,26
COc1ccc(OCc2nc3c4c(ncn3n2)-c2ccccc2CC42CCCC2)cc1,5,3,-15,12,.
CC(C)(C)c1cc(C(C)(C)C)cc(S(=O)(=O)CCc2ccccn2)c1,-1,16,70*,60*,0
c1ccc(CN2CCN(C(c3ccccc3)c3nnnn3Cc3ccccc3)CC2)cc1 (stereo unspecified),2,5,12,33,.
CCOCCCNC(=O)C(NC(=O)c1cnccn1)c1ccc(C)cc1 (stereo unspecified),0,-1,-13,-3,.
Cc1nn(CC(O)c2ccccc2)c(C)c1Br (stereo unspecified),1,7,-6,-1,.
COc1ccc(CNC(=O)c2coc(=O)c3ccccc23)cc1,1,-2,1,3,.
CC(NC(=O)CSc1nc2sc3c(c2c(=O)n1-c1ccccc1)CCCC3)c1ccccc1 (stereo unspecified),0,-9,24,69*,39
CCCNC(=S)N1CCN(CC)CC1,-1,-13,7,1,.
CCCCCCCCn1cnc2c(N)c(C)c(C)cc21,-1,59*,81*,91*,-4
Cc1ccc2ncccc2c1[N+](=O)[O-],1,9,15,32,.
CCCCC(=O)Nc1cccc(NC(=O)c2ccccc2Br)c1,-1,-13,54,7,.
CCOC(=O)C1=C(N)n2c(s/c(=C\c3cccs3)c2=O)=C(C(=O)OCC)C1c1cccs1 (stereo unspecified),5,13,.,-4,.
CCOC(=O)c1cccc(Nc2nc(-c3cccnc3)nc3ccccc23)c1,0,15,77*,92*,21
O=C(NCc1ccc(Cl)cc1)C1CCN(S(=O)(=O)c2ccccc2)CC1,3,-11,-8,-6,.
O=C(NCCCc1nc2ccccc2[nH]1)c1ccc(F)cc1,0,1,5,-2,.
SMILES,RAM inhibit,WT yeast gro inh,CHOP inhibitor,Lmaj promast,Lmaj promast 1uM
O=S(=O)(CC(CN1CCCCC1)N1CCCCC1)c1ccc2ccccc2c1 (stereo unspecified),1,-28,11,99*,?
O=Cc1ccc(OC2OCCOC2Oc2ccc(C=O)cc2)cc1 (stereo unspecified),3,-9,29,53*,1
COC(=O)[C@@H]1CC[C@H](C)[C@@H](c2ccc(C)cc2)N1C(=O)c1ccc(/C=N/O[C@@H](C)CN2CCCCc3nc(C)c(C)cc32)cc1,0,75*,-6,100*,-8
CC(NC(=O)C1CCCCC1)C(c1cccs1)N1CCN(C)CC1 (stereo unspecified),.,.,0,.,.
COc1ccc(CN2CC(=O)N(c3ccc(C)cc3)C2=S)cc1OC,3,-13,18,2,.
O=C(CC1CCCCC1)N1CCC(c2nc(-c3ccc(S(=O)(=O)N4CCCC4)cc3)no2)CC1,1,17,95*,66*,2
C/C(N)=C(/C#N)C(=O)CSc1cc(C)c2cc(C)cc(C)c2n1,8,13,32,18,.
Cc1nnc(SCC(=O)Nc2cc(S(=O)(=O)N3CCCC3)ccc2Cl)s1,.,.,16,.,.
CCN1CCCC(OC(=O)c2cc(-c3ccccc3Cl)nc3ccccc23)C1 (stereo unspecified),0,15,47,78*,19
Cc1ccc(/C=C2\SC(=S)N(/N=C/c3cc([N+](=O)[O-])ccc3O)C2=O)o1,0,5,18,-1,.
ClCc1nnc(-c2cc3c(s2)CCCC3)o1,7,-4,4,98*,7
C[N+]1(C2CCC3CCCC2C3O)CCCC1 (stereo unspecified),0,6,9,65*,-12
Cc1occc1C(=O)NNC(=O)C1CCCCC1,1,2,-1,72*,-15
COc1ccccc1NS(=O)(=O)c1cc(NC(=O)C2CCC2)ccc1N1CCCCC1,.,.,-1,.,.
NCC(O)COCCC12CC3CC(CC(C3)C1)C2 (stereo unspecified),-2,40,7,16,.
COc1ccc(C2SCC(=O)N2c2nnc(C34CC5CC(CC(C5)C3)C4)s2)cc1 (stereo unspecified),3,26,-3,98*,-10
COc1cccc(-c2nnc(SCc3ccc(C#N)cc3)n2Cc2ccco2)c1,4,27,-3,12,.
CC(C)C(O)(C#CCN1CCCCC1)c1ccccc1 (stereo unspecified),-1,10,6,93*,21
COc1cc(C(=O)NCCCNc2nc3cc(C)c(C)cc3cc2C#N)cc(OC)c1OC,1,8,18,12,.
COc1ccc(/C=N/NC(=O)C(=O)NCc2cccnc2)cc1,-1,1,52,2,.
CN(C(=O)c1cccs1)c1ccc(OCC(=O)Nc2ccc(C(=O)O)cc2)cc1,.,.,4,.,.
CCN(CC)C(=O)CSc1ncccc1-c1nc2ccccc2[nH]1,-1,-6,-7,3,.
COCCCNCCCCOc1ccc(Br)cc1Cl,1,45,5,98*,76*
O=C(COC(=O)c1cc(Br)ccc1O)Nc1cc(S(=O)(=O)N2CCCC2)ccc1Cl,3,28,3,3,.
CCOC(=O)c1c(C)oc2ccc(O)c(CN3CCCCC3)c12,0,8,1,88*,-10
CCCC(=O)c1cc(F)c(N2CCOCC2)cc1C,0,-2,10,-7,.
CCN(CC)CC(=O)Nc1ccc2c(c1)N(C(=O)CN(CC)CC)c1ccccc1CC2,-1,10,-5,99*,8
COc1ccc(C2CC(=O)c3ccccc3O2)cc1 (stereo unspecified),0,-8,-8,2,.
Cc1ccc2nc(N(CCCN(C)C)C(=O)CCc3ccccc3)sc2c1,0,94*,42,66*,-16
O=C(Cc1cccs1)N/N=C/c1ccccc1,.,.,-34,.,.

# Assay outcomes as filed in PubChem BioAssay.
